Reference: the supplement of paper PMC7724964

T1: ARID4A 568-634 Tudor-knot (domain begin residue: 568, domain end residue: 634), P29374
T1 chain: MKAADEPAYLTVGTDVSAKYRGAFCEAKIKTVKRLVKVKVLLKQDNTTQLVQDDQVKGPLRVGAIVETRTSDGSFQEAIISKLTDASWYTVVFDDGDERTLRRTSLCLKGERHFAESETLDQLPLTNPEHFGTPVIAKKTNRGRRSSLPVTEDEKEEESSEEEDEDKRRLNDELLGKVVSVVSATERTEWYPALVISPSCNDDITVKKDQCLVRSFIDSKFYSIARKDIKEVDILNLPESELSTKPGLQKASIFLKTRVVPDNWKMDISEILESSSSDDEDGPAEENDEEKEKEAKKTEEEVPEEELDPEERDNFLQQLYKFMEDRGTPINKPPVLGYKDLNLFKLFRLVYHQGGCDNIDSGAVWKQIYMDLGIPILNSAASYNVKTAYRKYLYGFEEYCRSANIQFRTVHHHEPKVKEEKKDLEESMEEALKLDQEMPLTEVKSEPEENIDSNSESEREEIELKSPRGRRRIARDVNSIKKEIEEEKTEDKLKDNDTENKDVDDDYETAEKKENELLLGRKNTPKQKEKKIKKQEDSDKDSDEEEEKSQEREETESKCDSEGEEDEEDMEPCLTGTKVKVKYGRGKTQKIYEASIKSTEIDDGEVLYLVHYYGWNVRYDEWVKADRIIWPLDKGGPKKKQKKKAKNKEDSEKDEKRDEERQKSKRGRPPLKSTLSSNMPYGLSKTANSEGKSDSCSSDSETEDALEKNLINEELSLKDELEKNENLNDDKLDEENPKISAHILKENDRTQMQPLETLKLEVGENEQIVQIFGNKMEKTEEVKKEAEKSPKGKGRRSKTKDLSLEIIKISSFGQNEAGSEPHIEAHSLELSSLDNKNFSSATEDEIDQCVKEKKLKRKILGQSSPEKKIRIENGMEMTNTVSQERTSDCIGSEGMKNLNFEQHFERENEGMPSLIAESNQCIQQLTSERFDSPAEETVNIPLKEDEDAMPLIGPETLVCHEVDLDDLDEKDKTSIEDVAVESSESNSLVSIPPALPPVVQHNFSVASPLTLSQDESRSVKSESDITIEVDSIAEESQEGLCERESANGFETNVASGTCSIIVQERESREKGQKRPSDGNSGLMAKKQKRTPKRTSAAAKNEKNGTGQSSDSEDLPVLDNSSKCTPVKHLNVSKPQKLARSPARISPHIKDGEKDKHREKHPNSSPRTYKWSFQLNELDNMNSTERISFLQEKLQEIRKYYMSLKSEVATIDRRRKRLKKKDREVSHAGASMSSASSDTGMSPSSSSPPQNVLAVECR

T2: ZGPAT 120-268 zf-CCCH+TUDOR (domain begin residue: 120, domain end residue: 268), Q8N5A5
T2 chain: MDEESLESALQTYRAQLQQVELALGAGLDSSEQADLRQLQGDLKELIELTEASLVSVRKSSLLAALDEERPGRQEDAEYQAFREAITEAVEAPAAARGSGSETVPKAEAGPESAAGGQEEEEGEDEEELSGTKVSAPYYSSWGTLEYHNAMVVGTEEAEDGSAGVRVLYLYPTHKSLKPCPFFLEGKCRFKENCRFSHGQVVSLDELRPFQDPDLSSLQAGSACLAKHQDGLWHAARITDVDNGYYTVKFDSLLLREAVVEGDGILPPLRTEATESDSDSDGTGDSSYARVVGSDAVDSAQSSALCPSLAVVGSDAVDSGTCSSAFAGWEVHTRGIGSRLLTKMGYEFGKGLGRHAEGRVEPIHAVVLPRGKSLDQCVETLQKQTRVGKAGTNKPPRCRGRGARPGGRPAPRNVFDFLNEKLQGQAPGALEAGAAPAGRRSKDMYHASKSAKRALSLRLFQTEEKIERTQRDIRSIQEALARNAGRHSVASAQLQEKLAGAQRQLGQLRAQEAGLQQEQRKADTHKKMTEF

T3: ARFGEF2 639-829 Sec7 (domain begin residue: 639, domain end residue: 829), Q9Y6D5
T3 chain: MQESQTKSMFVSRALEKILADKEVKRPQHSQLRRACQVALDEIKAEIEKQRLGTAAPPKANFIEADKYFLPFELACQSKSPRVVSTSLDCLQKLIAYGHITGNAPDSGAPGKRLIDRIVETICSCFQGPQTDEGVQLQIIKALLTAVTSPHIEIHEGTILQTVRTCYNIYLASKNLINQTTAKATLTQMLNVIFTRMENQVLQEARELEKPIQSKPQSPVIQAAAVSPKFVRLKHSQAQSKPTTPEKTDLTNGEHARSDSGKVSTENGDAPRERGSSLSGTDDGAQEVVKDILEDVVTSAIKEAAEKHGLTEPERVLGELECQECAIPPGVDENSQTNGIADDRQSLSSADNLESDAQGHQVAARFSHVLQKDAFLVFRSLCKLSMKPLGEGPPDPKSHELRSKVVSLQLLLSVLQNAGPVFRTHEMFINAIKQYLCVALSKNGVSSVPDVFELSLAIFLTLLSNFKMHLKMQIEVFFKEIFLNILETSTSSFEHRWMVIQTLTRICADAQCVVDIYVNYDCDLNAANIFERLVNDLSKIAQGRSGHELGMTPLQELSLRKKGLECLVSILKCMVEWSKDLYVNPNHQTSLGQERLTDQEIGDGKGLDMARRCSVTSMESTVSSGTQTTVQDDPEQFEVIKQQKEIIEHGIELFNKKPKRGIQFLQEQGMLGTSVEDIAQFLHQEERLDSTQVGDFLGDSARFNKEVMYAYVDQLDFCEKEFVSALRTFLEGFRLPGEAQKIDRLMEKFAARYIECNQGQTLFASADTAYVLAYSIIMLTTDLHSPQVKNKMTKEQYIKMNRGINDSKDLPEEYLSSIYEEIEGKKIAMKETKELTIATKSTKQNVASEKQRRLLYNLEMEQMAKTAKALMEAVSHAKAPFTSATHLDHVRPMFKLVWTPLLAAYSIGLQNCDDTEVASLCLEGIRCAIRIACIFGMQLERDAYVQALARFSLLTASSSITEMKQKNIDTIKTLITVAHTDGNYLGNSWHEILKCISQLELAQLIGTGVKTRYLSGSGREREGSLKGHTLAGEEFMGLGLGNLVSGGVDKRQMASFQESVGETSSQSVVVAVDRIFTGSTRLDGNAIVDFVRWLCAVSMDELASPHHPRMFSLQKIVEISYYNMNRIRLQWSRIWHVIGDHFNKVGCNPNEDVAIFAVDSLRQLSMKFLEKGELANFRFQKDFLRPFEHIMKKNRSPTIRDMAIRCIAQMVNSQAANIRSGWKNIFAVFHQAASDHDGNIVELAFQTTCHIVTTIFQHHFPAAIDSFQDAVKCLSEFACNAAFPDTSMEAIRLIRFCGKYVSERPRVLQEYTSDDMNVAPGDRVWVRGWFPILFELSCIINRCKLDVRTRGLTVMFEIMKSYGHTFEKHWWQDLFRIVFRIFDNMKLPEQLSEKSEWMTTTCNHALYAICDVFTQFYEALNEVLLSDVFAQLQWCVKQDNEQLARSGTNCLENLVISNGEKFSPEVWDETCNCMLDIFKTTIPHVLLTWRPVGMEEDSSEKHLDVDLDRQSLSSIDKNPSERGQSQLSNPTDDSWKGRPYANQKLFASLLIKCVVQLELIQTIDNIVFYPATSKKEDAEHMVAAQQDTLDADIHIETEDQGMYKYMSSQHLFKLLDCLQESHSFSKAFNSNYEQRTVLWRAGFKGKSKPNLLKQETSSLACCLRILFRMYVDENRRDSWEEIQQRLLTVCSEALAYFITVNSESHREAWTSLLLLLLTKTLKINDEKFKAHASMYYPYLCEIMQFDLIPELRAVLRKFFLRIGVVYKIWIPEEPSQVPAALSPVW

T4: BTN1A1 285-479 SPRY (domain begin residue: 285, domain end residue: 479), Q13410
T4 chain: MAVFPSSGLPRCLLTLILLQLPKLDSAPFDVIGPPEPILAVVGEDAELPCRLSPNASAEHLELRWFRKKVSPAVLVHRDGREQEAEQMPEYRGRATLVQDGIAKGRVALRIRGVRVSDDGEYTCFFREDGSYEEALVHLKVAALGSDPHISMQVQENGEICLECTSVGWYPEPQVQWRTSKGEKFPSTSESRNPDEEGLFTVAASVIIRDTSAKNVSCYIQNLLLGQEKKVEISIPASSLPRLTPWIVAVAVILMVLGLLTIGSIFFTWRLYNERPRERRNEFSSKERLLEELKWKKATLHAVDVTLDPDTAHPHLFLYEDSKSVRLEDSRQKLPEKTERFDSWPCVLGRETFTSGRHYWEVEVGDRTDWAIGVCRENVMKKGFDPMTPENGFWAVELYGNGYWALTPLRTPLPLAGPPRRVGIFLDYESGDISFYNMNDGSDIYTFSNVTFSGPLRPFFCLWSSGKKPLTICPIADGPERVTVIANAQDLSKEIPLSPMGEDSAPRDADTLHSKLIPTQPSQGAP

B1: unnamed (peptide)
chain: YQMQQWQFSPEIWLNM
B2: unnamed (peptide)
chain: MLHDGWLMPGMTHSVN
B3: unnamed (peptide)
chain: MPDGLPEWWQGRHDWW
B4: unnamed (peptide)
chain: DIYWGYHMTDFISQET
B5: unnamed (peptide)
chain: RDPHWQHKQQMQIVLM

target: CBX3 109-173 Chromo_shadow (domain begin residue: 109, domain end residue: 173), Q13185; assay: phage ELISA signal ratio (GST-PRM binding over GST background); higher = stronger binding of peptide-phage to the PRM
Protocol: (§1)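 Phage-displayed random hexadecapeptides (Cys-free, flanked by invariant Gly linkers, fused to the M13 P8 major coat protein) were selected over 5 rounds against GST-fused human PRM domains. Individual clones from rounds 4-5 were tested by phage ELISA, and positive clones binding the target but not GST were sequenced. Values are the ELISA signal ratio of target over background (GST); the background signal is given separately.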

Chain of CBX3 109-173 Chromo_shadow (domain begin residue: 109, domain end residue: 173), Q13185 (Q13185 whole entry, the tested form may be a part): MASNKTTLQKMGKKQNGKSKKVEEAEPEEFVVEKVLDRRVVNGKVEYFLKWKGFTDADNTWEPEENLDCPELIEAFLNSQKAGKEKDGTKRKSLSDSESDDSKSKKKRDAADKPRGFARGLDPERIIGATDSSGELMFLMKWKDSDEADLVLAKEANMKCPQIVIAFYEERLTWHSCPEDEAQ

Row | Binder | phage ELISA signal ratio
1 | B1 | 7.79

Target: T1, ARID4A 568-634 Tudor-knot (domain begin …
Assay: as above
Protocol: as §1

Row | Binder | phage ELISA signal ratio
2 | B2 | 8.8

Target: T2, ZGPAT 120-268 zf-CCCH+TUDOR (domain …
Assay: as above
Protocol: as §1

Row | Binder | phage ELISA signal ratio
3 | B2 | 4.63

Target: T3, ARFGEF2 639-829 Sec7 (domain begin …
Assay: as above
Protocol: as §1

Row | Binder | phage ELISA signal ratio
4 | B3 | 18.2

target: ARF3 1-181 Arf (domain begin residue: 1, domain end residue: 181), P61204; assay: as above
Protocol: as §1

Chain of ARF3 1-181 Arf (domain begin residue: 1, domain end residue: 181), P61204 (P61204 whole entry): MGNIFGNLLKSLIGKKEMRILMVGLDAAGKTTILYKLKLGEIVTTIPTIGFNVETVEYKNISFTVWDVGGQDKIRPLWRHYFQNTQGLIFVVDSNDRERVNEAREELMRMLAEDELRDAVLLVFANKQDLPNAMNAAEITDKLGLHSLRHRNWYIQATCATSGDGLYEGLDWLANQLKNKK

Row | Binder | phage ELISA signal ratio
5 | B4 | 15.3

Target: T4, BTN1A1 285-479 SPRY (domain begin …
Assay: as above
Protocol: as §1

Row | Binder | phage ELISA signal ratio
6 | B5 | 11.1
